From PubChem BioAssay (NCI) come the findings set out here.

This is part of a sample that, as a whole, favours compounds with a hit. Of some 79,000 tested, about 15% had one in any assay. A number with no mark means an inactive call. The source made the active and inactive calls. Rule as the data show it: active = growth inhibition above about 70%; inactive = the rest.

A short description of assay [1]: NCI Yeast Anticancer Drug Screen. Data for the rad50 strain (AID 155).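 Also: 0% = growth of vehicle-only cultures of the same strain.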 Particulars: S. cerevisiae rad50 strain growth inhibition, active compounds read high. In outline:
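Genetically altered yeast (DNA repair pathway); compound treatment; growth inhibition vs vehicle ctrl.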

Assay [2] can be described thus: NCI Yeast Anticancer Drug Screen. Data for the mec2-1 strain (AID 157). Particulars: S. cerevisiae mec2-1 strain, active compounds read high. The method in brief:
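Mutant yeast (mec2-1) grown with compound; growth inhibition relative to vehicle control reported.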

Assay [3] is described as follows: NCI Yeast Anticancer Drug Screen. Data for the sgs1 mgt1 strain (AID 161).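 Also: 0% = growth of cultures given vehicle only.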 Particulars: S. cerevisiae sgs1 mgt1 strain, active compounds read high. In outline:
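Yeast cells carrying a defined DNA-repair defect were exposed to test compounds. Growth inhibition was measured relative to vehicle-treated controls.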

Assay [4] is described as follows: NCI Yeast Anticancer Drug Screen. Data for the cln2 rad14 strain (AID 165).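 Also: 0% = growth equal to vehicle treated cultures.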 Particulars: S. cerevisiae cln2 rad14 strain, active compounds read high. In outline:
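Readout is yeast growth inhibition versus vehicle-treated controls, using a strain with cln2 and rad14 alterations exposed to compound.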

Assay [5] can be described thus: NCI Yeast Anticancer Drug Screen. Data for the bub3 strain (AID 167). The conditions noted are these: S. cerevisiae bub3 mutant strain, active compounds read high. The method in brief: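 Yeast carrying a defined mutation is treated with each compound, and growth is compared with that of vehicle-exposed cells to give inhibition.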
Assay [6] can be described thus: NCI Yeast Anticancer Drug Screen. Data for the mlh1 rad18 strain (AID 175). The conditions noted are these: S. cerevisiae mlh1 rad18 strain growth inhibition, active compounds read high. In outline: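 Genetically defined yeast (DNA repair-deficient) exposed to compounds; growth inhibition determined relative to vehicle.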
[7] abbreviates: at 5.0 µM (retest, dose inferred, filed as 0.5).
Setting [8] is: at 50.0 µM (retest, dose inferred, filed as 5.0).

In the case of `Clc1ccc(-n2ncc3c(Cl)nc(Cl)nc32)cc1`, the growth inhibition was 98% (active) in assay [1] (setting [7]); 99% (active) in assay [1] (setting [8]); 99% (active) in assay [2] (setting [7]); 99% (active) in assay [2] (setting [8]); 100% (active) in assay [3] (setting [7]); 99% (active) in assay [3] (setting [8]). The growth inhibition in assay [4] (setting [7]) was 97% (active); in assay [4] (setting [8]) it was 98% (active); in assay [5] (setting [7]), 99% (active); in assay [5] (setting [8]), 99% (active); in assay [6] (setting [7]), 99% (active); in assay [6] (setting [8]) it was 99% (active).

For the molecule `CSC(SC)=C(C#N)C(=O)Nc1cccc(Cl)c1`, the growth inhibition in assay [1] (setting [7]) was 78% (active); in assay [1] (setting [8]), 97% (active); in assay [2] (setting [7]), 62%; in assay [2] (setting [8]), 99% (active); in assay [3] (setting [7]), 65%; in assay [3] (setting [8]), 99% (active). The growth inhibition in assay [4] (setting [7]) is 39%; in assay [4] (setting [8]), 98% (active); in assay [5] (setting [7]) it was 65%; in assay [5] (setting [8]), 99% (active); in assay [6] (setting [7]) it was 56%; in assay [6] (setting [8]), 97% (active).

As to `CC1C2c3ccccc3C(c3ccccc32)C1CO` (stereo unspecified), the growth inhibition in assay [1] (setting [7]) was 11%; in assay [1] (setting [8]), 88% (active); in assay [2] (setting [7]) it was 1%; in assay [2] (setting [8]), 61%; in assay [3] (setting [7]), 6%; in assay [3] (setting [8]), 77% (active). For the same molecule, the growth inhibition in assay [4] (setting [7]) was 4%; in assay [4] (setting [8]), 71% (active); in assay [5] (setting [7]), -4%; in assay [5] (setting [8]), 74% (active); in assay [6] (setting [7]), -44%; in assay [6] (setting [8]), 80% (active).

For `CN(C)c1ccc(SC#N)cc1`, the growth inhibition was -4% in assay [1] (setting [7]); 92% (active) in assay [1] (setting [8]); 2% in assay [2] (setting [7]); 85% (active) in assay [2] (setting [8]); -2% in assay [3] (setting [7]); 86% (active) in assay [3] (setting [8]). Also, the growth inhibition is 3% in assay [4] (setting [7]); 51% in assay [4] (setting [8]); 16% in assay [5] (setting [7]); 95% (active) in assay [5] (setting [8]); -20% in assay [6] (setting [7]); 87% (active) in assay [6] (setting [8]).

As for `CC(=O)Oc1ccc(OC(C)=O)c2c1CC=CC2`, the growth inhibition in assay [1] (setting [7]) is 3%; in assay [1] (setting [8]) it was 2%; in assay [2] (setting [7]), -1%; in assay [2] (setting [8]), 1%; in assay [3] (setting [7]), 2%; in assay [3] (setting [8]) it was 10%. Moreover, the growth inhibition was 0% in assay [4] (setting [7]); 11% in assay [4] (setting [8]); 4% in assay [5] (setting [7]); 8% in assay [5] (setting [8]); -20% in assay [6] (setting [7]); 2% in assay [6] (setting [8]).

As for `CC(C)(C)C(=O)CC(c1ccccc1)c1ccccc1`, the growth inhibition in assay [1] (setting [7]) was 11%; in assay [1] (setting [8]) it was 20%; in assay [2] (setting [7]) it was -1%; in assay [2] (setting [8]) it was 3%; in assay [3] (setting [7]), 5%; in assay [3] (setting [8]), 30%. For the same molecule, the growth inhibition in assay [4] (setting [7]) was 12%; in assay [4] (setting [8]), 0%; in assay [5] (setting [7]), 10%; in assay [5] (setting [8]), 22%; in assay [6] (setting [7]), -13%; in assay [6] (setting [8]), 9%.

As for `CCCCCCCCCC(=O)CCCCCCCCC`, the growth inhibition in assay [1] (setting [7]) is 48%; in assay [1] (setting [8]), 7%; in assay [2] (setting [7]), 30%; in assay [2] (setting [8]), 8%; in assay [3] (setting [7]), 44%; in assay [3] (setting [8]), 14%. Besides, the growth inhibition is 22% in assay [4] (setting [7]); 11% in assay [4] (setting [8]); 92% (active) in assay [5] (setting [7]); 38% in assay [5] (setting [8]); 32% in assay [6] (setting [7]); 35% in assay [6] (setting [8]).

`CCCCN(CCCC)C(=O)C(C)OC(C)=O` (stereo unspecified): the growth inhibition is 0% in assay [1] (setting [7]); 25% in assay [1] (setting [8]); -4% in assay [2] (setting [7]); 0% in assay [2] (setting [8]); -3% in assay [3] (setting [7]); 6% in assay [3] (setting [8]). Also, the growth inhibition in assay [4] (setting [7]) was 10%; in assay [4] (setting [8]), 1%; in assay [5] (setting [7]), -2%; in assay [5] (setting [8]), -8%; in assay [6] (setting [7]), -38%; in assay [6] (setting [8]), 8%.

With `CC(=O)Nc1nc(-c2ccccc2)cs1`, the growth inhibition was 1% in assay [1] (setting [7]); 23% in assay [1] (setting [8]); -4% in assay [2] (setting [7]); 4% in assay [2] (setting [8]); -2% in assay [3] (setting [7]); 23% in assay [3] (setting [8]). The growth inhibition was 7% in assay [4] (setting [7]); -5% in assay [4] (setting [8]); -1% in assay [5] (setting [7]); 6% in assay [5] (setting [8]); -11% in assay [6] (setting [7]); 2% in assay [6] (setting [8]).

For `CN(C)CNC(=S)S`, the growth inhibition in assay [1] (setting [7]) is 98% (active); in assay [1] (setting [8]), 99% (active); in assay [2] (setting [7]), 97% (active); in assay [2] (setting [8]), 100% (active); in assay [3] (setting [7]) it was 100% (active); in assay [3] (setting [8]) it was 100% (active). The growth inhibition in assay [4] (setting [7]) was 97% (active); in assay [4] (setting [8]) it was 51%; in assay [5] (setting [7]), 99% (active); in assay [5] (setting [8]), 100% (active); in assay [6] (setting [7]), 97% (active); in assay [6] (setting [8]) it was 98% (active).

Take `Cc1ccccc1OCc1cccc(Cl)c1`: the growth inhibition in assay [1] (setting [7]) was 8%; in assay [1] (setting [8]), 23%; in assay [2] (setting [7]) it was -1%; in assay [2] (setting [8]), 4%; in assay [3] (setting [7]), 4%; in assay [3] (setting [8]) it was 43%. Besides, the growth inhibition in assay [4] (setting [7]) is 9%; in assay [4] (setting [8]), -10%; in assay [5] (setting [7]) it was 4%; in assay [5] (setting [8]), 17%; in assay [6] (setting [7]) it was -5%; in assay [6] (setting [8]) it was 6%.

Take `CC1=C(/C=C/C(C)=C/C(=O)O)C(C)(C)CCC1`: the growth inhibition in assay [1] (setting [7]) is 2%; in assay [1] (setting [8]), 67%; in assay [2] (setting [7]), -2%; in assay [2] (setting [8]), 47%; in assay [3] (setting [7]), 3%; in assay [3] (setting [8]) it was 83% (active). For the same molecule, the growth inhibition is 3% in assay [4] (setting [7]); 43% in assay [4] (setting [8]); 4% in assay [5] (setting [7]); 64% in assay [5] (setting [8]); -36% in assay [6] (setting [7]); 64% in assay [6] (setting [8]).

`Cc1cc(C(=O)c2ccccc2Cl)ccc1O`: the growth inhibition is 10% in assay [1] (setting [7]); 98% (active) in assay [1] (setting [8]); -5% in assay [2] (setting [7]); 99% (active) in assay [2] (setting [8]); 3% in assay [3] (setting [7]); 98% (active) in assay [3] (setting [8]). Further, the growth inhibition in assay [4] (setting [7]) is -2%; in assay [4] (setting [8]), 98% (active); in assay [5] (setting [7]), -3%; in assay [5] (setting [8]), 99% (active); in assay [6] (setting [7]), 10%; in assay [6] (setting [8]), 98% (active).
